Laboratory results: PubChem BioAssay (EPA / NIEHS)
Inconclusive results are not listed. Activity calls are given as the source filed them. How the source made its calls: active means hit-call score of the fitted dose curve at least 0.9, where 1 is the maximum; inconclusive means response in the unintended direction; inactive means score below 0.9.

Molecular target: rat Opioid Receptor, Non-selective Binding, Oprm1 (gene 25601) (UniProt P33535)
Assay: NVS_GPCR_rOpiate_NonSelective: NovaScreen (NVS) G Protein-Coupled Receptor Assay for rat Opioid Receptor, Non-selective Binding (AID 2283318)
Method: NVS_GPCR_rOpiate_NonSelective is a biochemical, single-readout assay that uses extracted gene-proteins from Rat forebrain membranes in a tissue-based cell-free assay. Measurements were taken 1.5 hours after chemical dosing in a 48-well plate.NVS_GPCR_rOpiate_NonSelective is one of one assay component(s) measured or calculated from the NVS_GPCR_rOpiate_NonSelective assay. It is designed to make measurements of radioligand binding, a form of binding reporter, as detected with scintillation counting signals by Filter-based radiodetection technology.Data from the assay component NVS_GPCR_rOpiate_NonSelective was analyzed into 1 assay endpoint. This assay endpoint, NVS_GPCR_rOpiate_NonSelective, was analyzed in the positive analysis fitting direction relative to DMSO as the negative control and baseline of activity. Using a type of binding reporter, loss-of-signal activity can be used to understand changes in the binding as they relate to the gene Oprm1. Furthermore, this assay endpoint can be referred to as a primary readout, because the performed assay has only produced 1 assay endpoint. To generalize the intended target to other relatable targets, this assay endpoint is annotated to the gpcr intended target family, where the subfamily is rhodopsin-like receptor.
Binding assays used specific radioligands (tritiated, iodinated) with non-radioactive competitive displacement ligands in agonist or antagonist protocols (as indicated) and various reference compounds and inhibitors to titrate specific binding to receptors and transporters. Most enzyme assays (CYPs, kinases, phosphatases, proteases, HDACs) used recombinant protein and specific substrates (fluorescence mostly, some colorimetric and radioactive) and inhibitors, followed by a biochemical separation of substrate and product. All assays for the biochemical HTS were initially run in duplicate at a single concentration (10 uM for CYP450 assays and 25 uM for all others). […] Each assay was run with positive and negative controls, and concurrent controls on every plate. The follow-up (secondary) screen tested active chemical-pairs in concentration series, as well as a few additional assays not tested in the primary screen, some selected negative inactives, and several cases re-run in the concentration series for confirmatory purposes.

Sequence of rat Opioid Receptor, Non-selective Binding, Oprm1 (gene 25601) (P33535 whole entry, looked up): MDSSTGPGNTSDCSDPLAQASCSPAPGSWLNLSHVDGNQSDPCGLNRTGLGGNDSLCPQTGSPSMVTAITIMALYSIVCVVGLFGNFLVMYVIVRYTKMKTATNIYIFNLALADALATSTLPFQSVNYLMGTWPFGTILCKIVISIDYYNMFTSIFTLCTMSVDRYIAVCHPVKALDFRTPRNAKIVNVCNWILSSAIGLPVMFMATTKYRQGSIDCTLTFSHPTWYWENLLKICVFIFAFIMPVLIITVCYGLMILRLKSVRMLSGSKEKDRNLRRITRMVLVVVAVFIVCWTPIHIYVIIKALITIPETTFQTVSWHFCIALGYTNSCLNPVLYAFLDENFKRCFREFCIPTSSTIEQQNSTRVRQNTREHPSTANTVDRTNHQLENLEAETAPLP

Q: Which AC50 does the source give for `NCc1cccc(C2CCN(C(=O)c3ccc(C#Cc4ccccc4F)o3)CC2)c1` here?
A: The AC50 was 12.1 µM (active).

Q: `Clc1cc(Cl)c2c(c1)N=C1CCCCCN1C2` was tested. Which AC50 did it give?
A: Its AC50 is 7.31 µM (active).

Q: How did the AC50 turn out when `O=c1[nH]sc2ccccc12` was run?
A: Its AC50 is 19.6 µM (active).

Q: How did the AC50 turn out when `COc1ccc2cc(S(=O)(=O)N[C@H](CC(=O)N[C@H](Cc3ccc(CN4[C@H](C)CCC[C@@H]4C)cc3)C(=O)N(C)C(C)C)c3ccc4c(c3)OCO4)ccc2c1` was run?
A: The AC50 was 17.7 µM (active).

Q: With `CCN(CC)C(=O)c1cc(S(=O)(=O)Cc2ccccc2)c(N2CCC(c3ccccc3)CC2)cc1N(CC)CCN(C)C` as the molecule, how does the outcome read?
A: Its outcome is “inactive”.

Q: How did the AC50 turn out when `O=C1c2ccccc2C(=O)N1CCc1noc(-c2ccc(CN3CCCCCC3)s2)n1` was run?
A: Its AC50 is 21.1 µM (active).

Q: For `CN(C[C@@H](CC[N+]12CCC(C3CCCCC3)(CC1)CC2)c1ccc(Cl)c(Cl)c1)C(=O)c1cc(C(F)(F)F)cc(C(F)(F)F)c1`, which AC50 is on record?
A: The AC50 was 35.5 µM (active).

Q: For `c1ccc(C[n+]2cccc3ccccc32)cc1`, which AC50 is on record?
A: Its AC50 is 14.5 µM (active).

Q: `CC/C(=C(/CC)c1ccc(O)cc1)c1ccc(O)cc1` was tested. Which AC50 did it give?
A: The AC50 was 12 µM (active).

Q: How did the outcome turn out when `O=C(O)Cc1cc(I)c(Oc2ccc(O)c(I)c2)c(I)c1` was run?
A: The outcome was “inactive”.

Q: `CCN(Cc1cccnc1)C(=O)c1cccc(Cl)c1[C@]1(C)C(=O)N(Cc2ccc(OC)cc2OC)c2ccc(Cl)cc21` was tested. Which AC50 did it give?
A: The AC50 was 5.25 µM (active).

Q: For `CN(C)C(=O)C1(N2CCCCC2)CCN(CC[C@@]2(c3ccc(Cl)c(Cl)c3)CN(C(=O)c3ccccc3)CCO2)CC1`, which AC50 is on record?
A: The AC50 was 1.73 µM (active).

Q: How did the AC50 turn out when `Cc1occc1C(=O)Nc1ccc(C(=O)N2CCC(F)(F)/C(=C\C(=O)N3CCC(N4CCCCC4)CC3)c3ccccc32)cc1` was run?
A: The AC50 was 5.85 µM (active).

Q: With `COc1cccc([C@H](O)C2CCN(CCc3ccc(F)cc3)CC2)c1OC` as the molecule, how does the AC50 read?
A: The AC50 was 6.91 µM (active).

Q: Which AC50 does the source give for `CN(C)c1ccc(C(=C2C=CC(=[N+](C)C)C=C2)c2ccc(N(C)C)cc2)cc1` here?
A: The AC50 was 2.21 µM (active).

Q: Which outcome does the source give for `Clc1ccccc1C(c1ccccc1)(c1ccccc1)n1ccnc1` here?
A: Its outcome is “inactive”.
